Most compounds without a hit are left out; they make up all but 1.5% or so of the library.
V-ATPase pH: regulators of yeast V-ATPase proton pumping, primary screen, pHLuorin cytosolic pH fluorescence; S. cerevisiae; response, % at 10 µM; 350,000 tested, 0.37% active; in the data active means response mostly above about 7.3%, no sharp cut-off; inactive means mostly below about 5.4%; further: actives read high
CRFBP-R2 agonist: agonists of CRF-BP/CRF-R2 complex, primary screen, cell-based, HEK293, calcium dye fluorescence, uHTS. CRF-binding protein / CRF receptor 2 complex (human). calcium dye fluorescence (FLIPR); percent of saturating CRF peptide response. activation, % at 13.2 µM. 350,000 tested, 0.46% active. AID 588473, 2011;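 active means activation of at least 50%, plus an integration ratio under a set limit after plate pattern correction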
CRFBP-R2 block: antagonists of CRF-BP/CRF-R2 complex, primary screen, cell-based, HEK293, calcium dye fluorescence, uHTS; CRF-induced calcium fluorescence; inhibition, % at 11.8 µM; 350,000 tested, 0.59% active; AID 588475, 2011;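 active means inhibition of the ligand-induced calcium signal above about 50% at the single tested concentration, limit read from the data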
NTR1 agonist: agonists of human NTR1, primary screen, imaging, U2OS cells, beta-arrestin-GFP, high content. 330,000 tested, 0.17% active. Neurotensin receptor type 1 (Homo sapiens), P30989. NTR1-U2OS beta-arrestin-GFP spot imaging, agonist mode. AID 493036, 2011. activation, % at 20 µM;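 active means activation at or above 40% of the spot to cytoplasm intensity ratio, with at least 20 cells analyzed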
Target sequence (P30989 whole entry, looked up): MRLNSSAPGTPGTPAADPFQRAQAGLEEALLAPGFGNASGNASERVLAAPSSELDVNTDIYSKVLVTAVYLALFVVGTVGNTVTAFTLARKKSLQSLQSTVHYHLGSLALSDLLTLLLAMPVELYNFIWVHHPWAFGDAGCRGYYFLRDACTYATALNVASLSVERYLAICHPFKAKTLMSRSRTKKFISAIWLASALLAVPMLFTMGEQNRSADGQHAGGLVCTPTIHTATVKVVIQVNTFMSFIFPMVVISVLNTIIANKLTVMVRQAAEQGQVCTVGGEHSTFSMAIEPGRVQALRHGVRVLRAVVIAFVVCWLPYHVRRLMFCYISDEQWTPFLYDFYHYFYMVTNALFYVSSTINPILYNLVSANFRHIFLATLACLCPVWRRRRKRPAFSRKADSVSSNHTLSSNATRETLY
Of the large screens only hits and unclear results are named; the others gave an inactive call.

O=C(O)CC(C(=O)O)N1C(=O)/C(=C/c2ccc(-c3nc4ccccc4s3)o2)SC1=S (stereo unspecified)	CRFBP-R2 block 53
Cc1ccc(C(=O)NCCN(C)C)c(C)c1	none
CC(C)(C)CCN1CCC(CN2CCNC2=S)CC1	none (no result: NTR1 agonist)
CN(C)c1ccc(C(CC(=O)O)NC(=O)c2ccc(Cl)cc2)cc1 (stereo unspecified)	none
O=S(=O)(c1cccc2nsnc12)N1CCc2ccccc2C1	CRFBP-R2 block 52
CCCNCCC(c1ccco1)c1ccccc1OC (stereo unspecified)	CRFBP-R2 block 56
CCOC(=O)Nc1cc(C(=O)OCC)c(C)nc1C	none
CS(=O)(=O)Nc1ccccc1C(=O)NCc1ccccc1Cl	CRFBP-R2 block 61
COC(=O)c1cccc(-n2nnnc2SCC(=O)Nc2nc3c(s2)CCCC3)c1	V-ATPase pH 24.3
Oc1ccc2ccccc2c1CN1CCCCC1	CRFBP-R2 agonist 109.3 (no result: NTR1 agonist)
CCOc1cc(/C=N/NC(=O)CCCC(=O)NC2CCCCC2)ccc1O	none
Cc1ccc(S(=O)(=O)N2CCOC2CNC(=O)C(=O)NCc2ccncc2)cc1 (stereo unspecified)	none
COC(=O)c1sccc1NC(=O)c1ccc(C(C)C)cc1	none
Fc1ccc(Br)cc1C1C=C(c2ccc(Br)cc2)Nc2ncnn21 (stereo unspecified)	CRFBP-R2 agonist 102.4
O=C(OC(C(=O)NC1CCCCC1)c1ccccc1F)c1ccco1 (stereo unspecified)	none
COc1ccc(-c2[nH]ncc2CNCCCSC)cc1F	V-ATPase pH 14.4
CCOc1ccc(-c2cc(NC(=O)c3c(F)cccc3F)c(C(=O)O)s2)cc1	none
COC(=O)c1sc(NC(=S)NC(=O)c2ccccc2F)nc1C	none
CCOC(=O)C1=NN(C(=O)c2ccc(OC)cc2)C(O)(c2ccc(Cl)cc2)C1 (stereo unspecified)	CRFBP-R2 agonist 80
Cc1cccc(N2CN(Cc3cccnc3)CNC2=S)c1	V-ATPase pH 15.8
O=C1NC(Cc2c[nH]c3ccccc23)C(=O)N1Cc1cccc2ccccc12 (stereo unspecified)	CRFBP-R2 block 51
CCOc1ccc(-n2c(SCc3ccc(C#N)cc3)nnc2-c2cccnc2)cc1	none
COc1cc(CNc2ccccc2SC)ccc1O	CRFBP-R2 block 55
O=P(O)(c1ccccc1)c1ccccc1O	none
Cc1cc(N2CCOCC2)nc2ccc(Cl)cc12	none
c1ccc2c(CN3CCCCC3)csc2c1	CRFBP-R2 agonist 96
CCN1CCN(c2ccc(S(=O)(=O)N3CCOCC3)cc2NC(=O)c2ccccc2SC)CC1	none
COc1ccc(C(=O)O)cc1NC(=S)NC(=O)c1ccc(-c2ccc(Cl)cc2)o1	CRFBP-R2 block 86
Cc1ccccc1C(=O)Nc1ccc(C(=O)N/N=C/c2ccc(O)cc2)cc1	none
O=C(COc1cccc(NC(=O)c2ccco2)c1)c1ccc(F)cc1	V-ATPase pH 19
CN1CC=C2C(C#N)=C(N)C(C#N)(C#N)[C@H](c3cccc(Cl)c3)C2C1 (stereo partly specified)	none
O=C1C=CC(=O)N1	none
Cc1nn(-c2ccccc2)c(Cl)c1CN(C(=O)CCl)c1ccc(Cl)cc1	CRFBP-R2 block 78 (no result: NTR1 agonist)
O=C(/C=C/c1ccc2ccccc2n1)N1CCN(S(=O)(=O)c2ccc(F)cc2)CC1	none
CC(C)CC(NC(=O)/C(=C/c1ccco1)NC(=O)c1ccc(Br)o1)C(=O)O (stereo unspecified)	CRFBP-R2 block 58.4
O=C1c2cccc3c(O)ccc(c23)C(=O)N1Cc1ccco1	CRFBP-R2 agonist 252
O=C(COc1cc(O)c2c(=O)c3ccccc3oc2c1)OCc1ccccc1	none
COc1ccccc1NC(=O)CCSc1nnnn1C	CRFBP-R2 agonist 120.8
O=C(CSc1nnc(NC(=O)c2ccccc2Cl)s1)Nc1ccc2c(c1)oc1ccccc12	NTR1 agonist 51.0 (no result: V-ATPase pH, CRFBP-R2 agonist, CRFBP-R2 block)
O=c1c(N=Nc2ccc(O)cc2)c(-c2ccccc2)[nH]n1-c1ccc([N+](=O)[O-])cc1	none
Nc1nc(SCc2ccc(Cl)cc2Cl)nc2nc3c(cc12)CCCC3	V-ATPase pH 128
Cc1ccc(C(=O)N/N=C\c2ccccn2)cn1	CRFBP-R2 block 113
O=c1c(O)c(-c2ccccc2)oc2ccccc12	none (no result: NTR1 agonist)
COc1ccc(/C=C2\CCC(C3CCCC3)C2=O)cc1 (stereo unspecified)	none
Cc1ccc(S(=O)(=O)N2CCN(C(=O)c3ccc(-n4cncn4)c([N+](=O)[O-])c3)CC2)c(C)c1	none (no result: NTR1 agonist)
O=C(O)C1=C[C@H](c2ccc(F)cc2)C[C@H](OCCCCO)O1	none
CN(C(=O)CCS(=O)(=O)c1ccc2c(c1)oc(=O)n2C)C1CCCCC1	CRFBP-R2 block 68
CC1Sc2ccc(S(=O)(=O)N3CCC(C(=O)NCCc4ccccc4)CC3)cc2NC1=O (stereo unspecified)	none
O=C(/C=C/c1ccccc1)c1ccc2c(c1)OCO2	none
COc1cc(/C=C(\C#N)c2nc3ccccc3o2)ccc1O	CRFBP-R2 agonist 155.4
O=C(Cc1ncc(C(F)(F)F)cc1Cl)NCc1ccco1	none
COc1ccc(CCN2C(=O)NC(NS(=O)(=O)c3ccccc3)(C(F)(F)F)C2=O)cc1OC (stereo unspecified)	none
O=C(NC(=S)N1CCOCC1)c1cn(-c2ccccc2)nc1-c1ccc(F)cc1	none
COc1ccc(C(C)=NNc2ccc([N+](=O)[O-])cc2S(=O)(=O)Nc2ccccc2C(=O)O)c(OC)c1	CRFBP-R2 block 66
CCS(=O)(=O)N1Cc2ccccc2CC1C(=O)Nc1ccc(OC)c(OC)c1 (stereo unspecified)	none
O=C(OCCN1C(=O)c2ccccc2C1=O)c1cc(S(=O)(=O)N2CCOCC2)ccc1Cl	none
CC1(c2cccc(Br)c2)NC(=O)N(CC(=O)Nc2ccc3c(c2)OCCO3)C1=O (stereo unspecified)	none
Cn1c(COc2ccc([N+](=O)[O-])cc2)nnc1SCC(N)=O	none
O=C(Nc1ccc(N2CCCCC2)cc1)c1ccc([N+](=O)[O-])o1	none
CC1CCCC(C)N1C(=O)COC(=O)COc1ccc(C#N)cc1 (stereo unspecified)	CRFBP-R2 block 72.0
COC(=O)C1=NN(c2ccccc2)C2(S1)SC(C(C)=O)=C(C)N2c1ccccc1 (stereo unspecified)	CRFBP-R2 block 65
CCN1CCN(c2ccc(S(=O)(=O)N3CCCCC3)cc2NC(=O)/C=C/c2cccc(OC)c2OC)CC1	CRFBP-R2 block 106
O=C(c1ccc2c(c1)OCO2)C1CCCN(Cc2cc(F)ccc2-n2cccn2)C1 (stereo unspecified)	CRFBP-R2 agonist 56
Cc1cc(C)nc(SCCC(=O)Nc2ccccc2C)n1	CRFBP-R2 block 74.6
CN(C)c1ccc(C=Cc2cnccn2)cc1	none (no result: NTR1 agonist)
CCC(C)c1ccc(S(=O)(=O)N2CCN(CC(O)COCC3CCCO3)CC2)cc1 (stereo unspecified)	CRFBP-R2 block 64
CCC(C)c1ccc(NC(=S)Nc2ccc(OC)cc2)cc1 (stereo unspecified)	CRFBP-R2 block 133.5
CCCNC(=O)COc1ncnc2sc(C)c(C)c12	none
Cn1c(N)c(-c2ccccc2)c2ccc([N+](=O)[O-])cc2c1=O	CRFBP-R2 agonist 123

Assay outcomes: PubChem, several laboratories
